# Source: PubChem BioAssay (NCI)
# The panel holds about 79,000 compounds, 15% with a hit somewhere; the sample as a whole holds those more often. A number with no mark means an inactive call. Calls of active or inactive are those of the source. No stated cut-off is given here; in the data, active means growth inhibition above about 70%; inactive means the rest.
# Tests used:
# [1] = NCI Yeast Anticancer Drug Screen. Data for the rad52 strain (AID 147);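 further: 0% = growth of vehicle-treated control cultures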; conditions: S. cerevisiae rad52 mutant growth inhibition, hits give high values
# Outline: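 Compounds are applied to a genetically defined yeast strain lacking normal DNA damage repair, and inhibition of growth is expressed relative to cultures given vehicle only.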
# [2] = NCI Yeast Anticancer Drug Screen. Data for the wt1 strain (AID 149);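 further: 0% = growth of vehicle-treated wt1 cultures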; conditions: S. cerevisiae wt1 strain (SPY 50644) growth inhibition, hits give high values
# Outline: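 wt1 yeast, compound-treated; % growth inhibition vs vehicle control.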
# [3] = NCI Yeast Anticancer Drug Screen. Data for the rad50EPP+ strain (AID 151);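 further: 0% = growth of vehicle-treated control cultures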; conditions: S. cerevisiae rad50 mutant strain, hits give high values
# Outline: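 Compounds were applied to the rad50EPP+ yeast strain, which bears a defined DNA repair alteration, and growth inhibition was determined relative to vehicle-treated cultures.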
# [4] = NCI Yeast Anticancer Drug Screen. Data for the mgt1 strain (AID 153); conditions: S. cerevisiae mgt1 mutant growth inhibition, hits give high values
# Outline: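 Strain: mgt1 yeast, one of a set carrying defined DNA damage repair or cell cycle control alterations. Compound-treated growth compared with vehicle.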
# [5] = NCI Yeast Anticancer Drug Screen. Data for the rad50 strain (AID 155);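 further: 0% = growth of vehicle-only cultures of the same strain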; conditions: S. cerevisiae rad50 strain growth inhibition, hits give high values
# Outline: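 Genetically altered yeast (DNA repair pathway); compound treatment; growth inhibition vs vehicle ctrl.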
# [6] = NCI Yeast Anticancer Drug Screen. Data for the mec2-1 strain (AID 157); conditions: S. cerevisiae mec2-1 strain, hits give high values
# Outline: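 Strain: mec2-1 (DNA repair/cell cycle alteration). Compound exposure, then growth measured; inhibition expressed relative to vehicle.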
# [7] = NCI Yeast Anticancer Drug Screen. Data for the rad14 strain (AID 159);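 further: 0% = growth of vehicle-treated control cultures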; conditions: S. cerevisiae rad14 strain growth inhibition, hits give high values
# Outline: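 Test compounds were applied to a repair-deficient yeast strain. Its growth was then compared with that of cultures given vehicle alone, and inhibition was expressed relative to those controls.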
# [8] = NCI Yeast Anticancer Drug Screen. Data for the sgs1 mgt1 strain (AID 161);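 further: 0% = growth of cultures given vehicle only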; conditions: S. cerevisiae sgs1 mgt1 strain, hits give high values
# Outline: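 Genetically altered yeast, compound exposure, growth inhibition relative to vehicle.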
# [9] = NCI Yeast Anticancer Drug Screen. Data for the CLN2oe strain (AID 163);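 further: 0% = growth of vehicle-only control cultures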; conditions: S. cerevisiae CLN2oe strain, hits give high values
# Outline: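 Growth of a genetically modified yeast strain is measured after compound exposure and compared with cultures given vehicle alone.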
# [10] = NCI Yeast Anticancer Drug Screen. Data for the cln2 rad14 strain (AID 165);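 further: 0% = growth equal to vehicle treated cultures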; conditions: S. cerevisiae cln2 rad14 strain, hits give high values
# Outline: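 Compounds are applied to the cln2 rad14 yeast strain, and growth is then compared with that of vehicle-treated cultures to give inhibition.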
# [11] = NCI Yeast Anticancer Drug Screen. Data for the bub3 strain (AID 167); conditions: S. cerevisiae bub3 mutant strain, hits give high values
# Outline: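 Yeast carrying a defined mutation is treated with each compound, and growth is compared with that of vehicle-exposed cells to give inhibition.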
# [12] = NCI Yeast Anticancer Drug Screen. Data for the wt2 strain (AID 169);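 further: 0% = growth of vehicle-treated yeast cultures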; conditions: S. cerevisiae wt2 strain growth inhibition, hits give high values
# Outline: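 This strain belongs to a panel of yeast strains with defined genetic alterations in DNA damage repair or cell cycle control. Compounds are applied, and growth inhibition is measured against vehicle-treated cultures.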
# [13] = NCI Yeast Anticancer Drug Screen. Data for the mlh1 strain (AID 171);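 further: 0% = growth of vehicle-treated control cultures of the same strain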; conditions: S. cerevisiae mlh1 strain growth inhibition, hits give high values
# Outline: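 Growth of the mutant yeast strain after compound exposure, expressed as inhibition relative to vehicle-only controls.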
# [14] = NCI Yeast Anticancer Drug Screen. Data for the sgs1 strain (AID 173);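 further: 0% = growth of vehicle-only control cultures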; conditions: S. cerevisiae sgs1 mutant, hits give high values
# Outline: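 Growth of a yeast strain bearing a defined genetic alteration is measured after compound treatment. Inhibition is expressed relative to vehicle-only controls.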
# [15] = NCI Yeast Anticancer Drug Screen. Data for the mlh1 rad18 strain (AID 175); conditions: S. cerevisiae mlh1 rad18 strain growth inhibition, hits give high values
# Outline: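 Read-out is yeast growth inhibition, calculated against vehicle-only controls. The compound was applied to a strain engineered with DNA damage repair alterations.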
# [16] = NCI Yeast Anticancer Drug Screen. Data for the rad18 strain (AID 177); conditions: S. cerevisiae rad18 mutant growth inhibition, hits give high values
# Outline: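 Growth of the mutant yeast strain after compound exposure, normalised to vehicle-only cultures.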
# [17] = at 5.0 µM (retest, dose inferred, filed as 0.5)
# [18] = at 50.0 µM (retest, dose inferred, filed as 5.0)
structure (smiles),measurement,setting,value
COc1cc(C2C3=C(COC3=O)Oc3cc4c(cc32)OCO4)ccc1O (stereo unspecified),growth inhibition,[1]; at 1.2 µM,-1%
same,growth inhibition,[1]; at 3.7 µM,2%
same,growth inhibition,[1]; at 11.0 µM,7%
same,growth inhibition,[1]; at 33.0 µM,34%
same,growth inhibition,[1]; at 100.0 µM,72% (active)
same,growth inhibition,[2]; at 1.2 µM,-2%
same,growth inhibition,[2]; at 3.7 µM,-7%
same,growth inhibition,[2]; at 11.0 µM,-5%
same,growth inhibition,[2]; at 33.0 µM,-5%
same,growth inhibition,[2]; at 100.0 µM,31%
same,growth inhibition,[3]; at 1.2 µM,-3%
same,growth inhibition,[3]; at 3.7 µM,0%
same,growth inhibition,[3]; at 11.0 µM,-3%
same,growth inhibition,[3]; at 33.0 µM,4%
same,growth inhibition,[3]; at 100.0 µM,15%
same,growth inhibition,[4]; at 1.2 µM,-1%
same,growth inhibition,[4]; at 3.7 µM,1%
same,growth inhibition,[4]; at 11.0 µM,0%
same,growth inhibition,[4]; at 33.0 µM,-5%
same,growth inhibition,[4]; at 100.0 µM,30%
same,growth inhibition,[5]; at 1.2 µM,0%
same,growth inhibition,[5]; at 3.7 µM,5%
same,growth inhibition,[5]; [17],95% (active)
same,growth inhibition,[5]; at 11.0 µM,-10%
same,growth inhibition,[5]; at 33.0 µM,35%
same,growth inhibition,[5]; [18],95% (active)
same,growth inhibition,[5]; at 50.0 µM,55.9%
same,growth inhibition,[5]; at 100.0 µM,73% (active)
same,growth inhibition,[6]; at 1.2 µM,-3%
same,growth inhibition,[6]; at 3.7 µM,-2%
same,growth inhibition,[6]; [17],-10%
same,growth inhibition,[6]; at 11.0 µM,-3%
same,growth inhibition,[6]; at 33.0 µM,-4%
same,growth inhibition,[6]; [18],-10%
same,growth inhibition,[6]; at 50.0 µM,32.2%
same,growth inhibition,[6]; at 100.0 µM,33%
same,growth inhibition,[7]; at 1.2 µM,1%
same,growth inhibition,[7]; at 3.7 µM,-1%
same,growth inhibition,[7]; at 11.0 µM,-6%
same,growth inhibition,[7]; at 33.0 µM,-8%
same,growth inhibition,[7]; at 100.0 µM,-20%
same,growth inhibition,[8]; [17],77% (active)
same,growth inhibition,[8]; [18],77% (active)
same,growth inhibition,[8]; at 50.0 µM,22.4%
same,growth inhibition,[9]; at 1.2 µM,0%
same,growth inhibition,[9]; at 3.7 µM,8%
same,growth inhibition,[9]; at 11.0 µM,-1%
same,growth inhibition,[9]; at 33.0 µM,-2%
same,growth inhibition,[9]; at 100.0 µM,24%
same,growth inhibition,[10]; [17],43%
same,growth inhibition,[10]; [18],43%
same,growth inhibition,[10]; at 50.0 µM,34.2%
same,growth inhibition,[11]; at 1.2 µM,-2%
same,growth inhibition,[11]; at 3.7 µM,1%
same,growth inhibition,[11]; [17],-4%
same,growth inhibition,[11]; at 11.0 µM,12%
same,growth inhibition,[11]; at 33.0 µM,5%
same,growth inhibition,[11]; [18],-4%
same,growth inhibition,[11]; at 50.0 µM,29.3%
same,growth inhibition,[11]; at 100.0 µM,32%
same,growth inhibition,[12]; at 1.2 µM,-2%
same,growth inhibition,[12]; at 3.7 µM,-4%
same,growth inhibition,[12]; at 11.0 µM,-5%
same,growth inhibition,[12]; at 33.0 µM,-1%
same,growth inhibition,[12]; at 100.0 µM,42%
same,growth inhibition,[13]; at 1.2 µM,-1%
same,growth inhibition,[13]; at 3.7 µM,-5%
same,growth inhibition,[13]; at 11.0 µM,-4%
same,growth inhibition,[13]; at 33.0 µM,8%
same,growth inhibition,[13]; at 100.0 µM,0%
same,growth inhibition,[14]; at 1.2 µM,-4%
same,growth inhibition,[14]; at 3.7 µM,-6%
same,growth inhibition,[14]; at 11.0 µM,-6%
same,growth inhibition,[14]; at 33.0 µM,14%
same,growth inhibition,[14]; at 100.0 µM,59%
same,growth inhibition,[15]; [17],45%
same,growth inhibition,[15]; [18],45%
same,growth inhibition,[15]; at 50.0 µM,78% (active)
same,growth inhibition,[16]; at 1.2 µM,2%
same,growth inhibition,[16]; at 3.7 µM,-6%
same,growth inhibition,[16]; at 11.0 µM,3%
same,growth inhibition,[16]; at 33.0 µM,32%
same,growth inhibition,[16]; at 100.0 µM,80% (active)
CCN(CC)C(C)(C)C(=O)/C=C/c1ccccc1,growth inhibition,[1]; at 1.2 µM,-1%
same,growth inhibition,[1]; at 3.7 µM,-1%
same,growth inhibition,[1]; at 11.0 µM,0%
same,growth inhibition,[1]; at 33.0 µM,-1%
same,growth inhibition,[1]; at 100.0 µM,2%
same,growth inhibition,[2]; at 1.2 µM,0%
same,growth inhibition,[2]; at 3.7 µM,5%
same,growth inhibition,[2]; at 11.0 µM,2%
same,growth inhibition,[2]; at 33.0 µM,2%
same,growth inhibition,[2]; at 100.0 µM,4%
same,growth inhibition,[3]; at 1.2 µM,2%
same,growth inhibition,[3]; at 3.7 µM,6%
same,growth inhibition,[3]; at 11.0 µM,8%
same,growth inhibition,[3]; at 33.0 µM,6%
same,growth inhibition,[3]; at 100.0 µM,5%
same,growth inhibition,[4]; at 1.2 µM,-3%
same,growth inhibition,[4]; at 3.7 µM,-3%
same,growth inhibition,[4]; at 11.0 µM,-3%
same,growth inhibition,[4]; at 33.0 µM,-1%
same,growth inhibition,[4]; at 100.0 µM,2%
same,growth inhibition,[5]; at 1.2 µM,0%
same,growth inhibition,[5]; at 3.7 µM,2%
same,growth inhibition,[5]; [17],19%
same,growth inhibition,[5]; at 11.0 µM,0%
same,growth inhibition,[5]; at 33.0 µM,1%
same,growth inhibition,[5]; [18],80% (active)
same,growth inhibition,[5]; at 50.0 µM,17.2%
same,growth inhibition,[5]; at 100.0 µM,3%
same,growth inhibition,[6]; at 1.2 µM,1%
same,growth inhibition,[6]; at 3.7 µM,6%
same,growth inhibition,[6]; [17],-15%
same,growth inhibition,[6]; at 11.0 µM,5%
same,growth inhibition,[6]; at 33.0 µM,9%
same,growth inhibition,[6]; [18],47%
same,growth inhibition,[6]; at 50.0 µM,13.7%
same,growth inhibition,[6]; at 100.0 µM,4%
same,growth inhibition,[7]; at 1.2 µM,-3%
same,growth inhibition,[7]; at 3.7 µM,-3%
same,growth inhibition,[7]; at 11.0 µM,1%
same,growth inhibition,[7]; at 33.0 µM,5%
same,growth inhibition,[7]; at 100.0 µM,14%
same,growth inhibition,[8]; [17],42%
same,growth inhibition,[8]; [18],92% (active)
same,growth inhibition,[8]; at 50.0 µM,17.6%
same,growth inhibition,[9]; at 1.2 µM,-4%
same,growth inhibition,[9]; at 3.7 µM,-12%
same,growth inhibition,[9]; at 11.0 µM,-4%
same,growth inhibition,[9]; at 33.0 µM,1%
same,growth inhibition,[9]; at 100.0 µM,2%
same,growth inhibition,[10]; [17],-9%
same,growth inhibition,[10]; [18],46%
same,growth inhibition,[10]; at 50.0 µM,7.15%
same,growth inhibition,[11]; at 1.2 µM,-1%
same,growth inhibition,[11]; at 3.7 µM,-3%
same,growth inhibition,[11]; [17],9%
same,growth inhibition,[11]; at 11.0 µM,0%
same,growth inhibition,[11]; at 33.0 µM,-1%
same,growth inhibition,[11]; [18],77% (active)
same,growth inhibition,[11]; at 50.0 µM,17.8%
same,growth inhibition,[11]; at 100.0 µM,-5%
same,growth inhibition,[12]; at 1.2 µM,0%
same,growth inhibition,[12]; at 3.7 µM,-1%
same,growth inhibition,[12]; at 11.0 µM,-1%
same,growth inhibition,[12]; at 33.0 µM,3%
same,growth inhibition,[12]; at 100.0 µM,6%
same,growth inhibition,[13]; at 1.2 µM,2%
same,growth inhibition,[13]; at 3.7 µM,2%
same,growth inhibition,[13]; at 11.0 µM,3%
same,growth inhibition,[13]; at 33.0 µM,3%
same,growth inhibition,[13]; at 100.0 µM,5%
same,growth inhibition,[14]; at 1.2 µM,2%
same,growth inhibition,[14]; at 3.7 µM,1%
same,growth inhibition,[14]; at 11.0 µM,4%
same,growth inhibition,[14]; at 33.0 µM,6%
same,growth inhibition,[14]; at 100.0 µM,7%
same,growth inhibition,[15]; [17],57%
same,growth inhibition,[15]; [18],95% (active)
same,growth inhibition,[15]; at 50.0 µM,20.4%
same,growth inhibition,[16]; at 1.2 µM,1%
same,growth inhibition,[16]; at 3.7 µM,-1%
same,growth inhibition,[16]; at 11.0 µM,-1%
same,growth inhibition,[16]; at 33.0 µM,3%
same,growth inhibition,[16]; at 100.0 µM,6%
